{"source": "the supplement of paper PMC8728848", "assay_in_all_cases": "glycan array binding signal (z-score within array); higher = stronger binding", "conditions_in_all_cases": "glycan notation: IUPAC condensed, linker removed", "key": {"Fuc(a1-2)Gal(b1-4)GlcNAc": {"target": "Fuc(a1-2)Gal(b1-4)GlcNAc", "in_short": "(§1)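 Glycan array data were curated from 3228 arrays in the Consortium for Functional Glycomics database and kept only where the protein sequence was available. Glycan names were converted to IUPAC-condensed notation, and columns mapping to the same glycan were averaged. The binding signal is a within-array Z-score, averaged across arrays of the same protein sequence at different concentrations or buffers and across linkers. Negative Z-scores can be read as non-binding.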"}, "Fuc(a1-2)[Gal(a1-3)]Gal": {"target": "Fuc(a1-2)[Gal(a1-3)]Gal", "in_short": "as §1"}, "Fuc(b1-3)GlcNAc": {"target": "Fuc(b1-3)GlcNAc", "in_short": "as §1"}, "[1]": {"target": "Gal(a1-3)[Gal(a1-4)]Gal(b1-4)GlcNAc", "in_short": "as §1"}, "[2]": {"target": "Gal(b1-3)[Neu5Ac(a2-6)]GalNAc", "in_short": "as §1"}, "[3]": {"target": "Gal(b1-4)GlcNAc(b1-3)Gal(b1-4)GlcNAc", "in_short": "as §1"}, "GlcNAc(b1-3)Gal": {"target": "GlcNAc(b1-3)Gal", "in_short": "as §1"}, "GlcNAc(b1-3)Gal(b1-4)Glc": {"target": "GlcNAc(b1-3)Gal(b1-4)Glc", "in_short": "as §1"}, "[4]": {"target": "GlcNAc(b1-3)[GlcNAc(b1-6)]Gal(b1-4)GlcNAc", "in_short": "as §1"}, "[5]": {"target": "GlcNAc(b1-3)[GlcNAc(b1-6)]GalNAc", "in_short": "as §1"}, "[6]": {"target": "GlcNAc(b1-4)[GlcNAc(b1-6)]GalNAc", "in_short": "as §1"}, "[7]": {"target": "Neu5Ac(a2-3)Gal(b1-3)GalNAc(b1-3)Gal(a1-4)Gal(b1-4)Glc", "in_short": "as §1"}, "[8]": {"target": "Neu5Ac(a2-3)Gal(b1-3)GalNAc(b1-3)Gal(b1-4)GlcNAc", "in_short": "as §1"}, "[9]": {"target": "Neu5Ac(a2-3)Gal(b1-4)GlcNAc", "in_short": "as §1"}, "Neu5Ac(a2-3)GalNAc": {"target": "Neu5Ac(a2-3)GalNAc", "in_short": "as §1"}, "[10]": {"target": "GlcNAc(b1-4)GlcNAc(b1-4)GlcNAc(b1-4)GlcNAc(b1-4)GlcNAc", "in_short": "as §1"}, "Kdn(a2-6)Gal(b1-4)GlcNAc": {"target": "Kdn(a2-6)Gal(b1-4)GlcNAc", "in_short": "as §1"}, "[11]": {"target": "Man(a1-2)Man(a1-3)[Man(a1-6)]Man(a1-6)[Man(a1-2)Man(a1-3)]Man(b1-4)GlcNAc(b1-4)GlcNAc", "in_short": "as §1"}, "[12]": {"target": "Man(a1-3)[Man(a1-6)]Man(a1-6)[Man(a1-3)]Man", "in_short": "as §1"}, "[13]": {"target": "Neu5Ac(a2-3)Gal(b1-3)GalNAc(b1-4)[Neu5Ac(a2-3)]Gal(b1-4)Glc", "in_short": "as §1"}, "[14]": {"target": "Neu5Ac(a2-3)Gal(b1-3)GlcNAc(b1-2)Man", "in_short": "as §1"}, "[15]": {"target": "Neu5Ac(a2-3)Gal(b1-4)GlcNAc(b1-2)Man", "in_short": "as §1"}, "[16]": {"target": "Neu5Ac(a2-3)Gal(b1-4)GlcNAc(b1-2)Man(a1-3)[Neu5Ac(a2-3)Gal(b1-4)GlcNAc(b1-2)Man(a1-6)]Man(b1-4)GlcNAc(b1-4)[Fuc(a1-6)]GlcNAc", "in_short": "as §1"}, "[17]": {"target": "Neu5Ac(a2-3)Gal(b1-4)GlcNAc(b1-2)[Neu5Ac(a2-3)Gal(b1-4)GlcNAc(b1-4)]Man(a1-3)[GlcNAc(b1-4)][Neu5Ac(a2-3)Gal(b1-4)GlcNAc(b1-2)[Neu5Ac(a2-3)Gal(b1-4)GlcNAc(b1-6)]Man(a1-6)]Man(b1-4)GlcNAc(b1-4)GlcNAc", "in_short": "as §1"}, "[18]": {"target": "Neu5Ac(a2-3)Gal(b1-4)GlcNAc(b1-3)Gal(b1-4)GlcNAc(b1-3)Gal(b1-4)GlcNAc(b1-2)Man(a1-3)[Neu5Ac(a2-3)Gal(b1-4)GlcNAc(b1-3)Gal(b1-4)GlcNAc(b1-3)Gal(b1-4)GlcNAc(b1-2)Man(a1-6)]GalNAc", "in_short": "as §1"}, "[19]": {"target": "Neu5Ac(a2-3)Gal(b1-4)GlcNAc(b1-3)Gal(b1-4)GlcNAc(b1-3)[Neu5Ac(a2-3)Gal(b1-4)GlcNAc(b1-3)Gal(b1-4)GlcNAc(b1-6)]GalNAc", "in_short": "as §1"}, "[20]": {"target": "Neu5Ac(a2-3)Gal(b1-4)[Fuc(a1-3)]GlcNAc(b1-2)Man", "in_short": "as §1"}, "[21]": {"target": "Neu5Ac(a2-3)Gal(b1-4)[Fuc(a1-3)]GlcNAc(b1-3)GalNAc", "in_short": "as §1"}, "[22]": {"target": "Neu5Ac(a2-3)[GalNAc(b1-4)]Gal(b1-4)Glc", "in_short": "as §1"}, "Neu5Ac(a2-6)Gal": {"target": "Neu5Ac(a2-6)Gal", "in_short": "as §1"}, "[23]": {"target": "Neu5Ac(a2-6)Gal(b1-4)GlcNAc(b1-2)Man", "in_short": "as §1"}, "[24]": {"target": "Neu5Ac(a2-6)Gal(b1-4)GlcNAc(b1-2)Man(a1-3)Man(b1-4)GlcNAc(b1-4)GlcNAc", "in_short": "as §1"}, "[25]": {"target": "Neu5Ac(a2-6)Gal(b1-4)GlcNAc(b1-2)Man(a1-6)[GlcNAc(b1-2)Man(a1-3)]Man(b1-4)GlcNAc(b1-4)GlcNAc", "in_short": "as §1"}, "[26]": {"target": "Neu5Ac(a2-6)Gal(b1-4)GlcNAc(b1-3)Gal(b1-3)GlcNAc", "in_short": "as §1"}, "[27]": {"target": "Neu5Ac(a2-6)Gal(b1-4)GlcNAc(b1-3)Gal(b1-4)GlcNAc(b1-3)Gal(b1-4)GlcNAc(b1-2)Man(a1-3)[Neu5Ac(a2-6)Gal(b1-4)GlcNAc(b1-3)Gal(b1-4)GlcNAc(b1-3)Gal(b1-4)GlcNAc(b1-2)Man(a1-6)]GalNAc", "in_short": "as §1"}, "[28]": {"target": "Neu5Ac(a2-6)Gal(b1-4)GlcNAc(b1-3)Gal(b1-4)GlcNAc(b1-3)[Neu5Ac(a2-6)Gal(b1-4)GlcNAc(b1-3)Gal(b1-4)GlcNAc(b1-6)]GalNAc", "in_short": "as §1"}, "Neu5Ac(a2-8)Neu5Ac": {"target": "Neu5Ac(a2-8)Neu5Ac", "in_short": "as §1"}, "[29]": {"target": "Neu5Ac(a2-8)Neu5Ac(a2-3)[GalNAc(b1-4)]Gal(b1-4)Glc", "in_short": "as §1"}, "[30]": {"target": "Neu5Ac9Ac(a2-3)Gal(b1-4)GlcNAc", "in_short": "as §1"}, "Neu5Gc(a2-6)GalNAc": {"target": "Neu5Gc(a2-6)GalNAc", "in_short": "as §1"}, "[31]": {"target": "Neu5Gc(b2-6)Gal(b1-4)GlcNAc", "in_short": "as §1"}}, "note": "This excerpt belongs to a sample that is enriched for the strongest signals."}
{"binder": "F17dG (Escherichia coli), Q47199 (protein) MTNFYKVFLAVFILVCCNISQAAVSFIGSTENDVGPSPGSYSRTHAMDNLPFVYNTGNNIGYQNANVWRISKGFCVGLDGKVDLPVVGSLDGQSIYGLTEEVGLLIWMGDTNYSRGTAMSGNSWENVFSGWCVGANTASTQGLSVRVTPVILKRNSSARYSVQKTSIGSIRMRPYNGSSAGSVQTTVNFSLNPFTLNDTVTSCRLLTPSAVNVSLAAISAGQLPSSGDEVVAGTTSLKLQCDAGVTVWATLTDATTPSNRSDILTLTGASTATGVGLRIYKNTDSTPLKFGPDSPVKGNENQWQLSTGTETSPSVRLYVKYVNTGEGINPGTVNGISTFTFSYQ", "values": [{"measurement": "glycan array binding signal (z-score)", "setting": "Fuc(a1-2)Gal(b1-4)GlcNAc", "result": -0.185}, {"measurement": "glycan array binding signal (z-score)", "setting": "Fuc(a1-2)[Gal(a1-3)]Gal", "result": -0.276}, {"measurement": "glycan array binding signal (z-score)", "setting": "Fuc(b1-3)GlcNAc", "result": -0.225}, {"measurement": "glycan array binding signal (z-score)", "setting": "[1]", "result": -0.399}, {"measurement": "glycan array binding signal (z-score)", "setting": "[2]", "result": -0.194}, {"measurement": "glycan array binding signal (z-score)", "setting": "[3]", "result": -0.287}, {"measurement": "glycan array binding signal (z-score)", "setting": "GlcNAc(b1-3)Gal", "result": 4.56}, {"measurement": "glycan array binding signal (z-score)", "setting": "GlcNAc(b1-3)Gal(b1-4)Glc", "result": 5.88}, {"measurement": "glycan array binding signal (z-score)", "setting": "[4]", "result": 5.46}, {"measurement": "glycan array binding signal (z-score)", "setting": "[5]", "result": 6.17}, {"measurement": "glycan array binding signal (z-score)", "setting": "[6]", "result": -0.009}, {"measurement": "glycan array binding signal (z-score)", "setting": "[7]", "result": -0.399}, {"measurement": "glycan array binding signal (z-score)", "setting": "[8]", "result": -0.204}, {"measurement": "glycan array binding signal (z-score)", "setting": "[9]", "result": -0.354}, {"measurement": "glycan array binding signal (z-score)", "setting": "Neu5Ac(a2-3)GalNAc", "result": -0.327}]}
{"binder": "HA-00510 (Pseudomonas aeruginosa), Q02V39_PSEAB (protein) GVPIVNIATPNGAGLSNNHFRDYNVGANGLILNNATGKTQGTQLGGIILGNPNLKGQAAQVILNQVTGGNRSTLAGYTEVAGQSARVIVANPHGITCQGCGFINTPRATLTTGKPIMDGQRLERFQVDGGDIVVEGAELNVGNLEQFDLITRSAKLNAKLYAKNLNIVTGRNDVQADSLQATPRAADGSEKPQLAIDSSALGGMYAGAIRLVGTEQGVGVKLAGDMAASGGDIRIDASGKLSLAQASSQGDLKIAAQAVELNGKTYAGGSAEIRSAEELVNRQS", "values": [{"measurement": "glycan array binding signal (z-score)", "setting": "[10]", "result": 0.345}, {"measurement": "glycan array binding signal (z-score)", "setting": "Kdn(a2-6)Gal(b1-4)GlcNAc", "result": -0.045}, {"measurement": "glycan array binding signal (z-score)", "setting": "[11]", "result": -0.534}, {"measurement": "glycan array binding signal (z-score)", "setting": "[12]", "result": -0.502}, {"measurement": "glycan array binding signal (z-score)", "setting": "[13]", "result": 0.112}, {"measurement": "glycan array binding signal (z-score)", "setting": "[14]", "result": -0.852}, {"measurement": "glycan array binding signal (z-score)", "setting": "[15]", "result": 1.18}, {"measurement": "glycan array binding signal (z-score)", "setting": "[16]", "result": 0.601}, {"measurement": "glycan array binding signal (z-score)", "setting": "[17]", "result": 0.048}, {"measurement": "glycan array binding signal (z-score)", "setting": "[18]", "result": 3.77}, {"measurement": "glycan array binding signal (z-score)", "setting": "[19]", "result": -0.447}, {"measurement": "glycan array binding signal (z-score)", "setting": "[20]", "result": -1.16}, {"measurement": "glycan array binding signal (z-score)", "setting": "[21]", "result": 2.86}, {"measurement": "glycan array binding signal (z-score)", "setting": "[22]", "result": -0.269}, {"measurement": "glycan array binding signal (z-score)", "setting": "Neu5Ac(a2-6)Gal", "result": 0.437}, {"measurement": "glycan array binding signal (z-score)", "setting": "[23]", "result": 2.52}, {"measurement": "glycan array binding signal (z-score)", "setting": "[24]", "result": -0.14}, {"measurement": "glycan array binding signal (z-score)", "setting": "[25]", "result": -0.425}, {"measurement": "glycan array binding signal (z-score)", "setting": "[26]", "result": 2.34}, {"measurement": "glycan array binding signal (z-score)", "setting": "[27]", "result": 3.69}, {"measurement": "glycan array binding signal (z-score)", "setting": "[28]", "result": 2.75}, {"measurement": "glycan array binding signal (z-score)", "setting": "Neu5Ac(a2-8)Neu5Ac", "result": 0.611}, {"measurement": "glycan array binding signal (z-score)", "setting": "[29]", "result": -0.094}, {"measurement": "glycan array binding signal (z-score)", "setting": "[30]", "result": 0.419}, {"measurement": "glycan array binding signal (z-score)", "setting": "Neu5Gc(a2-6)GalNAc", "result": -0.059}, {"measurement": "glycan array binding signal (z-score)", "setting": "[31]", "result": -0.019}]}
